aSyn yeast inh – rescues yeast growth from alpha-synuclein toxicity. Yeast expressing alpha-synuclein, growth rescue, BacTiter-Glo, 24 h. Potency, µM (doses to about 46.1 µM), hits mostly activators. 0.14% of 370,000 active. AID 652106; note: nearly all actives have a fitted effect of over 65% in size
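Rescue of yeast growth: cells expressing toxic alpha-synuclein, induced in galactose at OD600 0.02, incubated with compound 24 h at 30 C. ATP luminescence quantified growth; inhibitors of toxicity appear as activators.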
Abeta rescue – compounds reversing amyloid beta toxicity in yeast; AID 1347071; yeast expressing A-beta42, growth rescue, OD600, 48 h; response scale: 0% DMSO, 100% iron-clioquinol control; 0.063% of 410,000 active; Potency, µM (top dose mostly 46.1 µM), hits mostly activators; note: nearly all actives have a fitted effect of over 55% in size
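Yeast growth medium received pinned compounds, then yeast cells expressing toxic A-beta were added; plates incubated at 30 C for 48 hr. Growth read as absorbance at 600 nm, normalized to DMSO and equimolar FeCl3 plus clioquinol controls.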
FUS yeast rescue – FUS proteinopathy suppression in yeast; S. cerevisiae FUS-expressing, growth rescue, OD600, 24 h; Potency, µM (titrated, usually from 76.6 µM), most hits filed as activators; 0.24% of 390,000 active; AID 1347120; note: nearly all actives have a fitted effect of over 55% in size
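Galactose (2%) drives FUS expression in yeast precultured in raffinose; seeding density OD 0.005. Test compounds incubated 24hr at 30C and 99% humidity before absorbance at 600 nm was measured.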
TDP-43 yeast inh – inhibitors of TDP-43 toxicity in yeast; TDP-43 expressing yeast growth rescue, BacTiter-Glo, 24 h; Potency, µM (titrated, usually from 46.1 µM), actives largely listed as activators; 1.8% of 410,000 active; note: nearly all actives have a fitted effect of over 50% in size
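Yeast expressing TDP-43 (pregrown in raffinose, seeded at OD600=0.02 in galactose medium) exposed to compounds 24 hr at 30 deg C. Growth read by BacTiter-Glo luminescence; rescue of toxicity appears as increased signal.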
Of the large screens only hits and unclear results are named; the others gave an inactive call. Rows were chosen to be rich in hits. Some 2.1% of all compounds tested hit in one or more screens of this group. Calls come from the whole dose curve; as a rule, active = well fitted curve in the direction sought with a large enough effect; inconclusive = small, poorly fitted or top-dose-only effect, or another doubt; inactive = no such curve, though single readings can be large; an effect the other way counts as inactive or inconclusive.

O=C(Cc1ccc(-c2ccccc2)cc1)NCCS(=O)(=O)N1CCN(c2ccc(F)cc2)CC1	none (no result: aSyn yeast inh)
CC(Sc1nnnn1-c1ccccc1)C(=O)Nc1ccc(N2CCN(C)CC2)cc1 (stereo not drawn)	none
Cc1cc(C)c2c(N)c(C(=O)Nc3ccccc3Br)sc2n1	none
N#CC(=C1C=C(Br)C(=NO)C=C1Cl)c1ccc(Cl)cc1	TDP-43 yeast inh inconclusive
COc1ccccc1/C=C1\NC(=S)N(CC2CCCO2)C1=O (stereo not drawn)	TDP-43 yeast inh 14.1µM
Cc1oc(-c2cccc(Cl)c2)nc1CSCC(=O)NCc1ccccc1Cl	TDP-43 yeast inh 22µM (no result: aSyn yeast inh)
Cc1cc(OCc2cc(C(=O)N(C)CCc3cnn(C)c3)no2)cc(C)c1Cl	none
CCOC(=O)C1CCN(S(=O)(=O)c2cc(-c3onc(C)c3C)ccc2C)CC1	FUS yeast rescue inconclusive, TDP-43 yeast inh inconclusive (no result: aSyn yeast inh)
CCOC(=O)C1CCN(S(=O)(=O)c2ccc(Br)c(OCC)c2)CC1	FUS yeast rescue 5.62µM
O=S(=O)(Cc1cc(Cl)nc(-c2ccccc2)n1)c1ccccc1	none
C[C@H](NC(=O)c1[nH]cnc1C(=O)Nc1ccccc1)c1ccccc1	TDP-43 yeast inh 25µM
COc1ccc2ccccc2c1C(=O)/C=C\c1ccoc1	aSyn yeast inh inconclusive, TDP-43 yeast inh 11µM
CSc1ccccc1NC(=O)N1CCCC(C(=O)c2ccc3c(c2)OCO3)C1 (stereo not drawn)	TDP-43 yeast inh 16µM
CCn1c2c(c(=O)n3ncc(C(=O)Nc4ccc(F)cc4Cl)c13)CN(Cc1ccc(OC)cc1)CC2	FUS yeast rescue inconclusive (no result: aSyn yeast inh)
ONC(=Nc1ccccc1)c1ccc(Cl)cc1	TDP-43 yeast inh 12.6µM
Cc1cccc(C)c1-n1nnnc1C1c2ccccc2C(=O)N1CCc1ccccc1F (stereo not drawn)	TDP-43 yeast inh 35µM
COC(=O)c1c(N)n(-c2cc(Cl)cc(Cl)c2)c2nc3ccccc3nc12	none
CCN(CC)c1ccc(/C=C/c2ccc3ccccc3n2)cc1	none (no result: Abeta rescue, FUS yeast rescue, TDP-43 yeast inh)
O=C(Nc1cccc2c1[nH]c1ccccc12)C(F)(F)F	TDP-43 yeast inh 14µM
CCOC(=O)C1CCN(C(=O)c2sc3nc(-c4ccccc4)cn3c2C)CC1	TDP-43 yeast inh inconclusive (no result: FUS yeast rescue)
CCOc1cccc(/C=C/c2ccc3cccc(O)c3n2)c1O	TDP-43 yeast inh 11µM
COc1ccc(NC(C)(C)c2nnnn2-c2c(C)cccc2C)cc1	TDP-43 yeast inh 12.6µM
O=C(c1ccc(F)cc1F)N1CCN(S(=O)(=O)c2ccc3c(c2)OCCO3)CC1	TDP-43 yeast inh 13µM (no result: FUS yeast rescue)
CCOC(=O)C1CCC(CN(Cc2ccc(Cl)cc2)S(=O)(=O)c2ccc(F)c(C(=O)Nc3cccc(F)c3)c2)CC1 (stereo not drawn)	none (no result: aSyn yeast inh)
CN(C)S(=O)(=O)Oc1ccsc1C(=O)Nc1ccc(Cl)c(Cl)c1	TDP-43 yeast inh 22µM
COc1ccc2cc(C(=O)NCc3ccc4c(c3)CCN4C(=O)c3ccc(C)cc3)[nH]c2c1	none (no result: aSyn yeast inh)
CCOC(=O)c1sc(=S)n(-c2cc(OC)ccc2OC)c1N	none
Cc1nc(S(=O)(=O)c2cccc(Cl)c2)nc2c1CCC2	aSyn yeast inh inconclusive, TDP-43 yeast inh 14.1µM (no result: FUS yeast rescue)
CC1(C)CC(=O)c2c(O)cc(OCC(=O)NCCc3ccc(S(N)(=O)=O)cc3)cc2O1	none
COc1ccccc1CC1(C)C(=O)Nc2c(Cl)cccc21 (stereo not drawn)	aSyn yeast inh inconclusive, TDP-43 yeast inh inconclusive
O=C(CCCOC(=O)c1ccc(O)cc1O)c1ccc(F)cc1	none
COc1ccc(-n2cnc3cc(C(=O)NC4CCCCCC4)ccc32)cc1	TDP-43 yeast inh 35µM (no result: aSyn yeast inh)
COc1ccc(/C=C/C(=O)OCCNC(=O)c2ccncc2)cc1OC	Abeta rescue inconclusive
Cc1ccc(C)c(OCC(=O)NC2CCCCCC2)c1	TDP-43 yeast inh 11µM
COC(=O)c1ccc(-n2c(C)cc(C(=O)CSc3ccc(NC(C)=O)cc3)c2C)cc1	none (no result: FUS yeast rescue)
Cc1ccccc1Nc1nc(N)nc(CSc2nnc(C)n2C)n1	none
Clc1ccc2nnnc(-c3ccccc3)c2c1	TDP-43 yeast inh 3.16µM
CC(C)NC(=O)C1CCN(c2nc3ccccc3nc2C(F)(F)F)CC1	none (no result: aSyn yeast inh)
COc1ccc([C@H]2CC(=O)C=C(c3cc(Cl)cc(Cl)c3)C2)cc1	none
CCc1ccc2oc(=O)cc(CN3CCN(c4ccc(F)cc4)CC3)c2c1	none
C[C@H](CO)N1C[C@H](C)[C@H](CN(C)S(=O)(=O)c2ccccc2)Oc2ccc(NC(=O)NC3CCCCC3)cc2CC1=O	FUS yeast rescue 22µM
COc1cc2ccccc2cc1C(=O)NC1CCCC1	TDP-43 yeast inh 12.6µM
NC(=O)c1ccc(N2CCN(c3ncc(C(F)(F)F)cc3Cl)CC2)cc1	none
O=C(Nc1cccc(OC(F)(F)F)c1)C1Cc2c(-c3ccc(Cl)cc3)ccnc2O1 (stereo not drawn)	aSyn yeast inh inconclusive

Screening results from PubChem BioAssay.
